Out of some 290,000 compounds screened, about 3,000 (1%) were called active. The sample as a whole holds a higher share of actives than the screen did. Unmarked numbers belong to inactive results. Cut-off read from the data, not from the text of the source: active = inhibition mostly above about 36% (no sharp cut-off); inactive = mostly below about 34%.

This test can be described thus: NOD1 signaling inhibitors, primary screen, cell-based, luminescence, uHTS (AID 1578).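 Note: HEK-293T reporter cells stimulated with the NOD1 agonist gamma-tri-DAP.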 Conditions: NOD1-driven NF-kB luciferase reporter cells, at 4 µM, stronger effect = higher value. A general note: Reporter assays use an easily measured gene product as a stand-in for the process of interest.
For the molecule `CCOC(=O)c1ccc(NC(=O)CN2C(=O)C(CC)SC(CC)C2=O)cc1` (configuration not stated), the inhibition (usually the change of the read-out against control, counted positive when it falls) is -15.5%.
The value for `COc1ccc(C2C(C(N)=O)=C(C)Nc3ncnn32)cc1` (configuration not stated) was -4.5%.
The figure for `CC(C)c1cccc(C(C)C)c1NC(=O)CCl` is 68.4% (active); for `COc1c(C(=O)NC(=S)Nc2nnn(C)n2)cc2ccccc2c1Br` it is 29.6%; for `COc1ccc(-c2cc(C(=O)NCC3CCCO3)c3cc(C(C)C)ccc3n2)cc1` (configuration not stated) it is -1.8%.
The figure for `CCOC(=O)/C(C#N)=N/Nc1c(S(=O)(=O)Cc2ccco2)csc1C(=O)OC` is -12.9%; for `CS(=O)(=O)c1ccc2nc(NC(=O)c3ccc(NS(=O)(=O)c4ccc(F)c(F)c4)cc3)sc2c1` it is -2.4%.
Consider `CNC(=S)N/N=C/c1cn(Cc2ccc(F)cc2)c2ccccc12`, for which the inhibition was -6.2%.
The value for `COc1ccc(OC)c(-c2csc(NC(=O)C3=NN(c4ccccc4)C(=O)CC3)n2)c1` was -27.4%.
The figure for `CCC(=O)N1CCN(c2nc(-c3ccc(Cl)cc3)cs2)CC1` is -12.7%; for `CN(C1CCCCC1)C(CNS(=O)(=O)c1ccc(Cl)cc1)c1ccccc1` (configuration not stated) it is -15.5%; for `CC(C)c1cc(NC(=O)CSc2nnc(-c3ccccc3F)n2C)on1` it is 18.2%.
The figure for `COc1cccc(COc2ccccc2C2Nc3ccc(Br)cc3C(=O)N2NC(=O)c2ccncc2)c1` (configuration not stated) is 9.7%.
For `COc1ccc(OC)c(CCNC(=O)c2ccccc2NC(=O)C2=C(C)OCCS2)c1`, the inhibition was -12.2%.
The figure for `c1ccc(-c2ccc(-c3ccccn3)nn2)nc1` is 27.1%; for `N#Cc1ccccc1NC(=O)c1ccc2c(Cl)c3c(nc2c1)CCCC3` it is 66.5% (active); for `Cc1ccc2c(c1)C1CN(C)CCC1N2C(=S)NC(=O)c1ccc(Cl)cc1Cl` (configuration not stated) it is -10.8%.
In the case of `O=C(O)c1cccc(CN2C(=O)S/C(=C/c3ccccc3[N+](=O)[O-])C2=O)c1`, the inhibition was 3.9%.
On to `CC(C)(C)c1ccc(OCCNC(=S)NC(=O)c2cccnc2)cc1`, for which the inhibition is -17.1%.
On to `Cc1c(C#N)c(NC(=O)C(C)C)n(Cc2ccccc2)c1C`, for which the inhibition is -2.8%.
Regarding `CC(=O)Nc1nc(-c2cccc3ccccc23)cs1`, the inhibition is -32.8%.
The value for `Cc1ccc(O)c(C(=O)c2cc(C#N)c(=O)n(Cc3ccccc3)c2)c1` was -10.3%; that for `Cc1ccc(C)c(S(=O)(=O)N=Nc2c(O)[nH]c3ccccc23)c1` was -24.6%; that for `O=C(/C=C/c1ccccc1Cl)NCCc1ccc(F)cc1` was -61.3%.
The value for `CC(C)C[C@H](NC(=O)OC(C)(C)C)c1n[nH]c(=S)n1N` was -16.1%; that for `Oc1c(Br)cc(Br)cc1/C=N/NC(=S)N[C@H]1CC2C=CC1C2` (some centres not stated) was 47.8% (active); that for `O=C(c1ccc(-c2nc3ccccc3s2)s1)N1CCOCC1` was 82.9% (active).
For the molecule `CC(C)(Oc1ccc(Cl)cc1)C(=O)Nc1ccc2oc(=O)ccc2c1`, the inhibition was -7.5%.
Consider `O=[N+]([O-])c1cnc(Sc2ccncn2)s1`, for which the inhibition was 66% (active).
On to `Cc1ccc(C(=O)NCCn2cc(SCC(=O)Nc3cc(C)on3)c3ccccc32)cc1`, for which the inhibition was -10.3%.
The figure for `O=C(CC1COc2ccccc2O1)Nc1ccccn1` (configuration not stated) is -29.1%.
The value for `CC(C)(C)C(=O)Nc1cc2nn(-c3ccccc3)nc2cc1Cl` was 87.1% (active); that for `FC(F)(F)c1cnc(Sc2nnc(-c3cccs3)n2CC2CCCO2)c(Cl)c1` (configuration not stated) was -14.9%; that for `O=c1[nH]c(C2CCN(S(=O)(=O)c3ccc(C(F)(F)F)cc3)CC2)nc2c1nnn2Cc1ccccc1` was -8.3%.
The value for `N#C/C(=C\C=C\c1ccccc1)C(=O)N1CCCC1` was 23.1%.
Consider `CCOC(=O)c1c(-c2ccc(C)o2)csc1NC(=S)NC(=O)c1ccc(F)cc1`, for which the inhibition was 37.3%.
Consider `CSc1ccc(NC(=O)Nc2cccn(Cc3ccccc3F)c2=O)cc1`, for which the inhibition is 89.6% (active).
The figure for `Cc1sc2ncnc(NC3CCN(Cc4ccccc4)CC3)c2c1C` is 42.7%; for `CCCCN(Cc1ccccc1)S(=O)(=O)c1c(N)n(C)c(=O)n(C)c1=O` it is -10.5%; for `NNC(=O)c1cccc(COc2ccc3c(c2)CCC3)c1` it is 62.3%.
The value for `COc1ccc(NC(=O)CS(=O)(=O)c2ccc(F)cc2)cc1` was -5.8%; that for `O=S(=O)(Nc1nc2ccccc2nc1Nc1ccc2c(c1)OCO2)c1ccccc1` was 57.6%.
On to `COCCCn1c(SCc2ccc(OC)cc2)nc2cc(OC)c(OC)cc2c1=N`, for which the inhibition is -11.5%.
The value for `CCCN1C(=S)c2ccccc2C1c1ccccc1` (configuration not stated) was 35.5%; that for `COc1ccc(CCNC(=S)Nc2cccc(C)c2C)cc1` was -19.9%; that for `COc1ccc(C(=O)NNC(=O)C(=O)/C=C(\O)c2ccc(C)cc2)cc1` was 0.6%.
The value for `COc1ccc(/C=C/c2ccc3cccc(O)c3n2)c(OC)c1OC` was 16.5%; that for `C=CCSc1nc2sc3c(c2c(=O)[nH]1)CC(C)(CC)OC3` (configuration not stated) was -17.8%.
The figure for `COC(=O)C1(C)NC(c2ccccc2C)C2C(=O)N(c3ccc(F)cc3)C(=O)C21` (configuration not stated) is -24.2%; for `Cc1ccccc1NC(=O)c1ccc(-c2ccc(Cl)cc2Cl)o1` it is -41.4%; for `Cc1oc(S(=O)(=O)N2CCOCC2)cc1C(=O)Nc1ccc(Cl)cc1` it is 0.4%.
With `O=C(NCC(O)c1ccc2ccccc2c1)c1c(F)cccc1F` (configuration not stated), the inhibition was -2.4%.
Consider `Cc1c(C)c2ccc(O)c(CN3CCCC3)c2oc1=O`, for which the inhibition was 15.3%.
The figure for `COc1cccc2c1-c1c(O)cccc1C2=O` is -18.2%.
The value for `NC(=O)C1CCN(c2nc(C3CC3)nc3c2nnn3Cc2ccccc2Cl)CC1` was 10.7%; that for `Nc1c(N2CCCC2)c2ccccc2oc1=O` was -10.9%; that for `Cc1c(C)c2ccc(OCC(=O)Nc3cccnc3)cc2oc1=O` was -45.6%.
The value for `COc1ccc(OCc2cccc(C(=O)Nn3cc([N+](=O)[O-])cn3)c2)cc1` was 50.9% (active); that for `CC(CC(=O)Nc1ncc([N+](=O)[O-])s1)c1ccccc1` (configuration not stated) was -19.5%.
For the molecule `Cn1c(SCC(=O)NCC2CCCO2)nc2c(c1=O)SCC2` (configuration not stated), the inhibition was -11.7%.
The value for `Brc1ccc(N/N=C(/N=Nc2nn[nH]n2)c2ccccc2)cc1` was 63.8% (active).
The figure for `O=C(Nc1nc2ccc(F)cc2s1)c1cccs1` is -59.7%.
The figure for `O=C(NCCCNC(=O)C(F)(F)C(F)F)C(F)(F)C(F)F` is -3.6%.
Regarding `Cc1ccc(NS(=O)(=O)c2ccc3[nH]c(=O)[nH]c3c2)c(C)c1`, the inhibition was -12.1%.
The figure for `CC(=O)Nc1nnc(/C=C/c2cccc([N+](=O)[O-])c2)s1` is 46%; for `COc1ccc(-c2cc(C3CC3)nc3sc(C#N)c(N)c23)cc1` it is 7.9%; for `Nc1ccccc1C#CC(=O)c1ccccc1` it is 58.4% (active).
The value for `N#CC(C(=O)OC1CCCCC1)c1nc2ccccc2nc1N1CCCCC1` (configuration not stated) was 4.5%; that for `COc1ccc(-c2nnc(SC(=O)N3c4ccccc4Sc4ccccc43)o2)cc1` was 65.2% (active).
The figure for `COc1cccc(C(=O)C2CCCN(C(=O)CCC3=NNC(=O)CC3)C2)c1` (configuration not stated) is -14.9%; for `C=CCC(=O)NC1CCCc2c1cnn2-c1cc(F)cc(F)c1` (configuration not stated) it is 6.1%.
For `CCCC(=O)NC(=S)Nc1cccc(Cl)c1N1CCCC1`, the inhibition was -26.8%.
The figure for `O=S(=O)(Nc1cc(Sc2cccc3cccnc23)c(O)c2ccccc12)c1ccccc1` is 109% (active).
Consider `COc1cc(CNC2CCCCCCC2)ccc1OCC(N)=O`, for which the inhibition is -34.5%.
The figure for `CCSc1nc(N)nc(-c2cccs2)c1C#N` is -29%; for `CCc1ccc2oc(C(=O)NCCc3ccc(S(N)(=O)=O)cc3)cc(=O)c2c1` it is -0.9%; for `CCOC(=O)CNC(=O)CSc1nnc(NC(=O)c2ccc(S(=O)(=O)N3CCOCC3)cc2)s1` it is -3.6%.
The figure for `COc1ccc(F)cc1S(=O)(=O)NCCN1CCOCC1` is 15.5%; for `NS(=O)(=O)c1ccc(CCNC(=O)c2cc(-c3cc(Cl)ccc3O)n[nH]2)cc1` it is -5.8%.
The figure for `C=CCn1c(/N=C/c2ccc(OC)cc2)nc2ccccc21` is -6.3%; for `CCC(=O)N1c2ccc(S(=O)(=O)N3CCN(c4ccccc4Cl)CC3)cc2CC1C` (configuration not stated) it is 8.1%; for `CCOc1ccc(C(=O)OCc2nnc(-c3cccs3)o2)cc1OC` it is -3.4%.
Take `Cc1[nH]n(-c2cccc(Cl)c2)c(=O)c1-c1ccccc1`: the inhibition is -18%.
The figure for `Cc1cc(C2=NNC(=NC3CC3)SC2)c(C)n1-c1ccccc1F` is 96.7% (active); for `Clc1ccc(-c2nnc(C3CC3)o2)cc1` it is -15.4%; for `CC(C)(C)c1ccc(C(=O)OC/C(O)=C(\C#N)c2nc3ccccc3s2)cc1` it is 92% (active).
`O=C(CCCn1cnc2ccccc2c1=O)Nc1ccccc1F`: the inhibition is -9.5%.
`CCC(O)(CC)C(=O)NN(C(=O)CCl)c1ccccc1`: the inhibition is -63.3%.
The figure for `COC(=O)c1c(-c2ccccc2)csc1N1C(=O)Nc2ccccc2N1O` is 37.8% (active); for `C(=N\n1c2ccccc2c2ccccc21)/c1ccccc1` it is 6.6%.
The figure for `Cn1c(O)c(N=NC(=O)CNC(=O)/C=C/c2ccccc2)c2ccccc21` is 24.3%.
The figure for `COCCN(Cc1cc2cc(C)ccc2n2nnnc12)C(=S)Nc1cccc(C)c1` is 33.3%.
